Results taken from PubChem BioAssay (Tox21).
Results filed as inconclusive are left out. A call without a number means that no potency is given here. Active and inactive are the calls of the source. Unless noted, the call rests on the fitted dose curve; in most records, active means well fitted curve in the direction sought with a large enough effect in the repeat runs; inconclusive means weak or mixed curves; inactive means no such curve, though single readings can be large; an effect the other way counts as inactive or inconclusive.

Experiments:
[1] = target: Luciferin 4-monooxygenase (Photinus pyralis) (UniProt P08659); assay: qHTS assay to identify small molecule inhibitors of firefly luciferase (AID 1224835); further: series mostly up to about 120 µM; nearly all actives have a fitted effect of over 25% in size
Sequence of Luciferin 4-monooxygenase (Photinus pyralis) (P08659 whole entry, looked up): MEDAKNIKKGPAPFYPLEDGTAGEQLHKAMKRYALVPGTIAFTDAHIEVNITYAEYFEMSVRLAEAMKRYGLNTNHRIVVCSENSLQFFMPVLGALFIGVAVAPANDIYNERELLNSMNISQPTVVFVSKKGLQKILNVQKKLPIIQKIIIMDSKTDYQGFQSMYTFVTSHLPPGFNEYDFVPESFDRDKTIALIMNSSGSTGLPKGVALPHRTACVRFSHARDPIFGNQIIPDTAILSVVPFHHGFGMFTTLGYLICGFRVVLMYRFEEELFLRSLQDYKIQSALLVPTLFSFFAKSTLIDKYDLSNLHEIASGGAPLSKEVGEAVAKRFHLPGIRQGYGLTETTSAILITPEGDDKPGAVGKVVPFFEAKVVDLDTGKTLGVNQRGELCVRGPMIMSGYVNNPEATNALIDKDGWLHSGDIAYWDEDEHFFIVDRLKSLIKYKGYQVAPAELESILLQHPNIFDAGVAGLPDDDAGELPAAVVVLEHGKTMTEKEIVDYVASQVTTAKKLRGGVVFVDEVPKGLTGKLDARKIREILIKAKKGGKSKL
Method in brief: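 Inhibition of purified Photinus luciferase is measured by luminescence. Substrate levels (D-luciferin, ATP) sit at their KM values. Each compound is tested in a concentration series.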

[2] = qHTS assay to identify small molecule agonists of the constitutive androstane receptor (CAR) signaling pathway - cell viability counter screen (AID 1224836); further: series mostly up to about 92 µM; nearly all actives have a fitted effect of over 45% in size
Method in brief: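 Fluorescence from CellTiter-Fluor indicates live cells after 23 h exposure. The human hepatoma line expresses hCAR and a CYP2B6-2.2kb reporter. Incubation medium contains 0.75 uM PK11195 (final).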

[3] = qHTS assay to identify small molecule antagonists of the constitutive androstane receptor (CAR) signaling pathway - cell viability counter screen (AID 1224837); further: series mostly up to about 92 µM; nearly all actives have a fitted effect of over 45% in size
Method in brief: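 Read-out: CellTiter-Fluor fluorescence after 23 hr at 37 C/5% CO2. Cells: HepG2 double-stable for hCAR and CYP2B6-2.2kb. Compounds tested at 15 concentrations in the presence of CITCO, final concentration 50 nM.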

[4] = target: Nuclear receptor subfamily 1 group I member 3 (Homo sapiens) (UniProt Q14994); assay: qHTS assay to identify small molecule antagonists of the constitutive androstane receptor (CAR) signaling pathway (AID 1224838);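 further: HepG2 cells stably expressing hCAR with CYP2B6 luciferase reporter stimulated by CITCO; nearly all actives have a fitted effect of over 40% in size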; further: potency means the concentration at half of the fitted maximal effect
Sequence of Nuclear receptor subfamily 1 group I member 3 (Homo sapiens) (Q14994 whole entry, looked up): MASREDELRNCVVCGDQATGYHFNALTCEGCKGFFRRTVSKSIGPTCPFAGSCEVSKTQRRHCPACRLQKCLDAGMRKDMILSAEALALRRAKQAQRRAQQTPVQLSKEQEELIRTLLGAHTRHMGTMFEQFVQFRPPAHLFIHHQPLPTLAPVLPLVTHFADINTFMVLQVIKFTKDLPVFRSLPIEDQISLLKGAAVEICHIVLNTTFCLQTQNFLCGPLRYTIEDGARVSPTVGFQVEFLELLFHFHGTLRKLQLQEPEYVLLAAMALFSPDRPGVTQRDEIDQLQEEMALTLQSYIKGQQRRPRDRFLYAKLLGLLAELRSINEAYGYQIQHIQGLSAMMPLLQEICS
Method in brief: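 Read-out: ONE-Glo luciferase luminescence after 30 min at room temperature. HepG2-CYP2B6-hCAR double-stable cells, compounds in 15-point titration plus 50 nM CITCO final, 24 h at 37 C/5% CO2.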

[5] = qHTS assay to identify small molecule antagonists of the estrogen related receptor signaling pathway with the pleiotropic PPARgamma coactivator (PGC) from Tox21 10K library - cell viability counter screen (AID 1224840; active means well fitted cell-killing curve with a large enough effect in the repeat runs, not every such curve was filed as active; further: nearly all actives have a fitted effect of over 40% in size; further: potency means the concentration at half of the fitted maximal effect)
Method in brief: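 Fluorescence read-out of CellTiter-Fluor viability reagent, added after cells had been exposed to compound in DMSO for 17.5 h at 37 C; 30 min development at 37 C/5% CO2. Cells: PGC/ERR line, 2,000/well.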

[6] = qHTS assay to identify small molecule antagonists of the estrogen related receptor signaling pathway with the pleiotropic PPARgamma coactivator (PGC) from Tox21 10K library (AID 1224841; call rule not given here; further: actives are mostly falling curves and most rising ones were filed inactive; nearly all actives have a fitted effect of over 50% in size; further: potency means the concentration at half of the fitted maximal effect)
Method in brief: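 Luminescence read-out (One-Glo luciferase reagent, 30 min at room temperature) from PGC/ERR cells exposed to DMSO-dissolved test compounds for 18 h at 37 C; cells, 2,000 per well, had been preincubated 6 h before compound transfer.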

[7] = qHTS assay to identify small molecule agonists of the estrogen related receptor signaling pathway with the pleiotropic PPARgamma coactivator (PGC) from Tox21 10K library (AID 1224842); further: nearly all actives have a fitted effect of over 15% in size
Method in brief: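 Luminescence from One-Glo (30 min, room temperature) measured after PGC/ERR cells had 18 h at 37 C with pinned compound (23 nL in DMSO). Cells had been seeded at 2,000 per well and pre-incubated 6 h.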

[8] = target: Thyrotropin receptor (Homo sapiens) (UniProt P16473); assay: qHTS assay to identify small molecule agonists of the thyroid stimulating hormone receptor (TSHR) signaling pathway (AID 1224843; calls by dose curve; further: nearly all actives have a fitted effect of over 45% in size; further: potency means the concentration at half of the fitted maximal effect)
Sequence of Thyrotropin receptor (Homo sapiens) (P16473 whole entry, looked up): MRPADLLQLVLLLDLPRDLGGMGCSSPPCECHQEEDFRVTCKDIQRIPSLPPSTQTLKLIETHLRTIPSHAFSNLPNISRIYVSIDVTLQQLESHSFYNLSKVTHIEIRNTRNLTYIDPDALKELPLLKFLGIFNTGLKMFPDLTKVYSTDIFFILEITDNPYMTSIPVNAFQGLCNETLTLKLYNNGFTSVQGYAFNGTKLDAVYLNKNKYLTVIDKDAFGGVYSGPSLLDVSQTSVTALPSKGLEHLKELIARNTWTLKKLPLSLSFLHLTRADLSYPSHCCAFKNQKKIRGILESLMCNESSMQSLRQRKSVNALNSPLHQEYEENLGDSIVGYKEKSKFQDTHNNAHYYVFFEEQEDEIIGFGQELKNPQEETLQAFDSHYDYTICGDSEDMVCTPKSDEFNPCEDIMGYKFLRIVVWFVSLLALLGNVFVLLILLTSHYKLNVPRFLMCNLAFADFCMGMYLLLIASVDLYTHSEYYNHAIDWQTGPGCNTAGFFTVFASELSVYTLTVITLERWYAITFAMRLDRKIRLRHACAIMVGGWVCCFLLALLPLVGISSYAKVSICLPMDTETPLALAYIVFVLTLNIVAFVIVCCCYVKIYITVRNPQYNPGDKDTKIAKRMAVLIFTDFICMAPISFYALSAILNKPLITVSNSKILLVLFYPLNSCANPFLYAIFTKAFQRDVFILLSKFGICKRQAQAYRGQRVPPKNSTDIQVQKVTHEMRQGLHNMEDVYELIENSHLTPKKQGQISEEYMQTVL
Method in brief: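 A cell-based cAMP HTRF format was run in TSHR-transfected HEK293 cells, 800 per well. Treatment: 30 min, room temperature. Detection: 1 h with labelled cAMP and anti-cAMP cryptate. Concentration-response over 15 points, three replicates.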

[9] = target: Nuclear receptor subfamily 1 group I member 3 (Homo sapiens) (UniProt Q14994); assay: qHTS assay to identify small molecule agonists of the constitutive androstane receptor (CAR) signaling pathway (AID 1224839); further: nearly all actives have a fitted effect of over 15% in size; further: potency means the concentration at half of the fitted maximal effect
Method in brief: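 Stable hCAR/CYP2B6-2.2kb HepG2 line in DMEM with 10% FBS; compounds (15 concentrations) and 0.75 uM PK11195 final, 24 h at 37 C/5% CO2, then ONE-Glo luminescence after 30 min.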

[10] = qHTS assay to identify small molecule antagonists of the estrogen related receptor (ERR) signaling pathway from Tox21 library - cell viability counter screen (AID 1224834); further: nearly all actives have a fitted effect of over 30% in size; further: potency means the concentration at half of the fitted maximal effect
Method in brief: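 Multiplexed viability counter screen in ERR cells: 17.5 h compound exposure at 37 C, CellTiter-Fluor added, 30 min at 37 C/5% CO2, fluorescence read.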

| SMILES | Potency [1] | Potency [2] | Potency [3] | Potency [4] | Potency [5] | Potency [6] | outcome [7] | Potency [8] | Potency [9] | Potency [10] |
| --- | --- | --- | --- | --- | --- | --- | --- | --- | --- | --- |
| Nc1c(Br)cc([N+](=O)[O-])cc1[N+](=O)[O-] | inactive | inactive | inactive | inactive | inactive | inactive | inactive | inactive | – | – |
| COc1ncc(F)c2nc(S(=O)(=O)Nc3c(F)cccc3F)nn12 | inactive | inactive | inactive | inactive | inactive | – | – | inactive | inactive | – |
| O=C(CCCN1CCC(n2c(=O)[nH]c3ccccc32)CC1)c1ccc(F)cc1 | inactive | inactive | inactive | inactive | inactive | – | – | inactive | inactive | – |
| ClCCCN1CCN(c2cccc(Cl)c2)CC1 | inactive | – | inactive | inactive | inactive | inactive | inactive | inactive | – | inactive |
| COP(=S)(OC)Oc1c(Cl)cc(C)cc1Cl | – | inactive | inactive | inactive | inactive | inactive | inactive | – | 27.3 µM (active) | inactive |
| CCOP(=S)(OCC)Oc1nc(Cl)n(C(C)C)n1 | – | inactive | inactive | – | inactive | – | – | inactive | – | inactive |
| CCCCCCI | – | inactive | inactive | inactive | inactive | – | inactive | – | inactive | inactive |
| COC(=O)COc1ccc(Cl)cc1Cl | – | inactive | inactive | – | inactive | inactive | inactive | – | – | inactive |
| COc1ccc2c(c1OC)CN1CCc3cc4c(cc3C1C2)OCO4 (stereo unspecified) | inactive | inactive | inactive | – | inactive | – | – | inactive | – | – |
| CCN(CC)C(=O)[C@@H]1C=C2c3cccc4[nH]cc(c34)C[C@H]2N(C)C1 | inactive | – | – | – | – | – | inactive | – | inactive | 80 µM (active) |
| C[C@]12CC[C@H]3[C@@H](CC=C4C[C@@H](O)CC[C@@]43C)[C@@H]1CC[C@@H]2O | – | inactive | inactive | – | inactive | – | – | – | – | inactive |
| C=CCC1=C(C)[C@@H](OC(=O)[C@@H]2[C@@H](C=C(C)C)C2(C)C)CC1=O | inactive | – | inactive | inactive | – | – | inactive | inactive | 24.3 µM (active) | 54.5 µM (active) |
| CC(C)(C)NCC(O)c1cc(Cl)c(N)c(Cl)c1 (stereo unspecified) | inactive | – | – | – | inactive | inactive | inactive | 0.0021 µM (active) | – | – |
| CN/C(=N\[N+](=O)[O-])NCC1CCOC1 (stereo unspecified) | – | inactive | inactive | inactive | inactive | – | – | inactive | inactive | inactive |
| Fc1ccc(C2(Cn3cncn3)OC2c2ccccc2Cl)cc1 (stereo unspecified) | inactive | – | inactive | inactive | – | 38.6 µM (active) | inactive | inactive | inactive | – |
| CCCCOP(=O)(O)OCCCC | inactive | inactive | inactive | – | inactive | – | – | inactive | – | inactive |
| Nc1n[nH]c(N)n1 | inactive | – | inactive | 27.8 µM (active) | inactive | – | – | inactive | inactive | inactive |
| O=[N+]([O-])c1cccc2c([N+](=O)[O-])cccc12 | inactive | – | – | inactive | – | 34.6 µM (active) | inactive | inactive | – | 61.4 µM (active) |
| CC1COC2(c3ccccc3Cl)c3cc(Cl)ccc3NC(=O)CN12 (stereo unspecified) | inactive | inactive | inactive | – | inactive | 21.1 µM (active) | inactive | inactive | inactive | – |
| CC1=C(C(=O)Nc2ccccc2)S(=O)(=O)CCO1 | inactive | – | inactive | – | – | – | – | inactive | inactive | 61.1 µM (active) |
| CNC(=O)Oc1cccc(C(C)C)c1 | – | inactive | inactive | – | inactive | – | – | inactive | – | inactive |
| O=c1oc2ccccc2c(O)c1C1CCCc2ccccc21 (stereo unspecified) | – | inactive | inactive | inactive | inactive | 54.5 µM (active) | inactive | – | inactive | inactive |
| CC(COc1ccc(Oc2ccccc2)cc1)Oc1ccccn1 (stereo unspecified) | – | inactive | inactive | inactive | inactive | inactive | inactive | – | 54.4 µM (active) | inactive |
| C[C@H]1CCC[C@H](O)CCCCCc2cc(O)cc(O)c2C(=O)O1 | inactive | inactive | – | inactive | – | 54.9 µM (active) | inactive | inactive | inactive | 61.6 µM (active) |
| CCOP(=S)(OCC)Oc1ncn(-c2ccccc2)n1 | – | inactive | inactive | inactive | inactive | – | – | – | 30.6 µM (active) | inactive |
| BrCCCCCCBr | – | inactive | inactive | inactive | inactive | – | – | inactive | inactive | inactive |
| COc1cccc(C(=O)NN(C(=O)c2cc(C)cc(C)c2)C(C)(C)C)c1C | inactive | – | – | inactive | inactive | inactive | inactive | inactive | inactive | – |
| CCOC(=O)C(c1c(O)c2ccccc2oc1=O)c1c(O)c2ccccc2oc1=O | – | inactive | inactive | – | inactive | – | – | inactive | inactive | inactive |
| CSc1nc(N=[N+]=[N-])nc(NC(C)C)n1 | inactive | inactive | inactive | inactive | inactive | – | – | inactive | 54.5 µM (active) | – |
| N#CC(CCc1ccc(Cl)cc1)(Cn1cncn1)c1ccccc1 (stereo unspecified) | inactive | – | – | – | 34.4 µM (active) | 34.4 µM (active) | inactive | 8.63 µM (active) | 21.7 µM (active) | 30.6 µM (active) |
